From PubChem
Rows were chosen to be rich in hits. Some 2.4% of all compounds tested hit in one or more screens of this group.
ATXN2 expr inh: reduces ATXN2 reporter expression in HEK-293 cells. HEK-293 ATXN2-luciferase reporter, luminescence, 24 h. Potency, µM (top dose mostly 57 µM), for the others: at the highest dose activity change, negative = inhibition, most hits filed as inhibitors. hit rate 0.72% among 360,000. AID 1745845; also: % is scaled to controls: 0 for no effect and ±100 for the full control effect; nearly all actives have a fitted effect of over 55% in size
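qHTS (up to 57 uM final) was run with 24 h compound exposure of reporter cells at 37 °C. Each well was multiplexed: SteadyGlo luminescence measured ATXN2-luciferase expression after a fluorogenic Gly-Phe-AFC viability readout (25 uM final).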
Anesthetic bind: binds horse apoferritin like a general anesthetic | apoferritin/1-aminoanthracene competitive binding, fluorescence | Potency, µM (highest dose often 77.5 µM), for the others: at the highest dose activity change, negative = displacement, actives largely listed as inhibitors | P02791 | hit rate 0.074% among 350,000; also: % is scaled to controls: 0 for no effect and ±100 for the full control effect; nearly all actives have a fitted effect of over 20% in size
Target sequence (P02791 2-175 limits assumed): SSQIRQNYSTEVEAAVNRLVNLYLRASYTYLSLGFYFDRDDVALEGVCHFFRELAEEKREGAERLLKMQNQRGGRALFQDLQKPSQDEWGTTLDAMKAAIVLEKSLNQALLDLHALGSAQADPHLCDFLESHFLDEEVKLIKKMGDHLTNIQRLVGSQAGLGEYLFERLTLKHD
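Horse-spleen apoferritin (10 uM) in 50% saturated 1-aminoanthracene in PBS was incubated 10 min at room temperature with compound. Fluorescence (ex 380, em 535 nm) was normalized to free and bound 1-AMA, with concentration-response fitted by a four-parameter Hill equation.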
S2 tox: viability counter-screen for ATXN expression inhibitors | S2 cells (HEK-293 line with an ATXN2-luciferase reporter) viability, CellTiter-Fluor protease fluorescence, 24 h | Potency, µM (highest dose often 56.7 µM), hits mostly cytotoxic | hit rate 0.49% among 400,000 | AID 651635; also: nearly all actives have a fitted effect of over 40% in size
TGFb SMAD3 inh: blocks TGF-b signaling; AID 588855; hit rate 1.2% among 410,000; HepG2 CAGA-GFP TGF-b/SMAD3 reporter, GFP fluorescence, 18 h; TGF-beta stimulated, 500 pg/mL final; Potency, µM (series often up to 46.1 µM), without a hit: at the top dose activity, negative = inhibition, actives largely listed as inhibitors; also: % is scaled to controls: 0 for no effect and ±100 for the full control effect; nearly all actives have a fitted effect of over 65% in size
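Inhibition of TGF-beta-driven CAGA-GFP reporter expression in HEPG2 cells is measured by cellular GFP fluorescence after 18 h stimulation with 500 pg/mL recombinant TGF-beta in 1% FBS medium at 37 degrees C.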
HepG2 viability: kills HepG2 cells in TGF-b inhibitor counter-screen | HepG2 CAGA-GFP viability, ATP luminescence, 18 h | Potency, µM (highest dose often 46.1 µM), inactives show top-dose activity change, negative = cytotoxicity, most hits filed as cytotoxic | hit rate 0.76% among 410,000 | AID 588856
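CellTiter-Glo luminescence gave cytotoxicity after 18 hours at 37 degrees C. The cells were HepG2 CAGA-GFP in 1% FBS DMEM, stimulated with 500 pg/mL TGF-beta after compound addition. %Activity was normalised to no-cell wells (complete cell-killing) and DMSO (no toxicity), and curves were fitted and classified.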
Active calls of the source: *; i = inactive; ? = inconclusive; nt = not tested or not shown; ! = a repeat was not active; [ ] = remark or other dose. Calls follow the shape of the dose curve; as a rule, active = well fitted curve in the direction sought with a large enough effect; inconclusive = small, poorly fitted or top-dose-only effect, or another doubt; inactive = no such curve, though single readings can be large; an effect the other way counts as inactive or inconclusive. Potency is read from the fitted curve at half-maximal effect.

SMILES	ATXN2 expr inh	Anesthetic bind	S2 tox	TGFb SMAD3 inh	HepG2 viability
COc1cccc(N/C(SCc2cccc([N+](=O)[O-])c2)=C(/C#N)C(N)=O)c1	-23%	-21%	i	?	14µM*
C[C@H](CO)N1C[C@H](C)[C@H](CN(C)Cc2ccncc2)Oc2ccc(NC(=O)Nc3ccc(C(F)(F)F)cc3)cc2CC1=O	?	nt	28µM*	13µM*	-59%
O=C(COC(=O)Cn1cnc2ccccc2c1=O)Nc1ccc(Cl)cc1	-1%	?	i	1%	-8%
Cc1cccc2sc(NNC(=O)c3ccc(S(=O)(=O)N4CCc5ccccc5C4)cc3)nc12	?	-5%	?	11µM*	-34%
Cc1ccc(N(NC(=O)C(O)(c2ccccc2)c2ccccc2)C(=O)CCl)cc1	28µM*	2%	18µM*	?	16µM*
COc1ccc(-c2nc(N=Nc3ccc(O)cc3)n[nH]2)cc1	-8%	-14%	8.9µM*	-11%	3%
OCCNCc1cc(Br)ccc1OCc1ccc(Cl)cc1	-11%	-18%	i	?	-51%
Cc1ccc2c(c1)c1c(n2CC(O)Cn2nc(C)c(Br)c2C)CCCC1 (stereo not given)	-23%	-5%	i	?	20µM*
CCOC(=O)c1c(C)n(-c2ccccc2)c2ccc(OC(=O)c3ccccc3NC(=O)C(C)(C)C)cc12	?	-5%	25µM*	?	22µM*
O=C(NNc1nc2ccc(F)cc2s1)c1cccc(F)c1	-29%[11.3 µM]	-10%	?	13µM*	-59%
O=C1C2=C(Nc3ccccc3SC2c2ccc(C(F)(F)F)cc2)c2ccccc21 (stereo not given)	?	?	nt	11µM*	-53%
CC(C)(C)C1CCc2c(sc(NC(=O)CCC(=O)O)c2C(=O)Nc2ccccc2C(F)(F)F)C1 (stereo not given)	nt	?	nt	?	16µM*
Cc1ccc(Cl)cc1NC(=O)CC(O)(C(F)(F)F)C(F)(F)F	?	-3%	?	13µM*	-36%
Cc1c(CC(=O)NCCCC(=O)O)c(=O)oc2cc3c(cc12)CCC(C)(C)O3	3.2µM*	4%	i	0%	-3%
O=C(Nc1ccc(S(=O)(=O)N2CCOCC2)cc1)c1ccco1	0%	-11%	i	-6%	-1%
O=C(/C=C/c1ccc(F)cc1)NCC1Cc2cccc(-c3ncccn3)c2O1 (stereo not given)	nt	nt	i	nt	nt
CCN1CCN(Cc2ccc(NC(=O)c3ccc(C)c(NC(=O)c4c[nH]c5cc(C(F)(F)F)ccc5c4=O)c3)cc2C(F)(F)F)CC1	4µM*!	-12%	7.1µM*	11µM*	16µM*!
COCc1cc(=O)[nH]c(SCCS(=O)(=O)c2ccc(Cl)cc2Cl)n1	20µM*	-3%	nt	?	-39%
N=C1N=C(N)c2cc3ccccc3cc21	18µM*	nt	32µM*	nt	nt
Cc1ccc(-n2ncc3c(NC4CCCCCC4)ncnc32)cc1Cl	68%	-16%	i	-30%	-30%
CCCn1c(=N)n(CC(=O)c2cccs2)c2ccccc21	-12%	-4%	i	4%	-24%
Cc1ccc(C(=O)NCC(=O)OCC(=O)c2ccc3c(c2)OCCO3)cc1C	8%	10µM*	i	7%	4%
O=C(NCCN1CCOCC1)C1(C(F)(F)F)C/C(=C/CCO)CCCO1 (stereo not given)	nt	-1%	nt	6%	-2%
N#CC1=C(SCC(=O)NC23CC4CC(CC(C4)C2)C3)NC(=O)C(C#N)C12CCCCC2 (stereo not given)	?	-16%	?	11µM*	-26%
CCOC(=O)C1CC(c2ccccc2)=NN1c1ccccc1 (stereo not given)	nt	nt	?	4%	9%
SMILES	ATXN2 expr inh	Anesthetic bind	S2 tox	TGFb SMAD3 inh	HepG2 viability
Cc1cc(C)cc(C(O)c2ncc(-c3cccc(C(F)(F)F)c3)[nH]2)c1 (stereo not given)	-28%	nt	i	?	-40%
CCOc1ccc(CCNC(=O)CCc2cn(Cc3ccc(F)cc3)c3ccccc23)cc1	nt	62%	nt	?	-22%
Cc1c(C(=O)N(C)c2ccccc2)sc2nc(-c3ccc(F)cc3)cn12	nt	-13%	nt	?	-39%
Cc1ccc(S(=O)(=O)N2CC3(O)CN(C(=O)OC(C)C)N(C(=O)OC(C)C)CC3(OC(=O)NC3CC3)C2)cc1 (stereo not given)	5%	nt	i	nt	nt
O=C(/C=C/c1cccc([N+](=O)[O-])c1)NCCSCc1ccc(Cl)cc1Cl	?	-8%	i	13µM*	-26%
Cc1cccc(/C=N/Nc2cc(N3CCOCC3)nc(N3CCOCC3)n2)c1	-39%	-2%	i	12%	-43%
COc1cc([C@H]2c3[nH]c4ccccc4c3C[C@H]3C(=O)N4[C@@H](c5cc(OC)c(OC)c(OC)c5)c5[nH]c6ccccc6c5C[C@H]4C(=O)N23)cc(OC)c1OC	?	-9%	16µM*	?	14µM*
CC1=C(C(=O)N2CCCCCC2)CC(CC(=O)NCCc2ccccn2)C(=O)N1Cc1ccc(C(C)(C)C)cc1 (stereo not given)	-8%	nt	i	nt	nt
COc1ccccc1NC(=O)c1c(C)cc(C)nc1SCC(=O)Nc1cccc(C)c1	-19%	1%	?	10µM*	-21%
O=C1CC(c2ccccc2)Cc2[nH]c(=O)c(C(=O)Nc3ccc(F)cc3)cc21 (stereo not given)	9%	34%	i	-3%	-31%
Cc1cc(C)c2nc(N(Cc3cccnc3)C(=O)CCS(=O)(=O)c3ccccc3)sc2c1	nt	-19%	nt	?	1%
CC(C)Cc1ccc(C(C)CC2=CCC(CN(C)C)C2=O)cc1 (stereo not given)	?	nt	nt	?	7.9µM*
CN(C)CCCn1cnc2c(c1=N)C(c1ccccc1)c1ccc3ccccc3c1O2 (stereo not given)	nt	-5%	?	?	-102%
O=S(=O)(Nc1ccc(-c2ccc3nncn3n2)cc1)c1cc(F)ccc1F	-1%	nt	i	6%	-12%
CCOC(=O)c1c(C)[nH]c(C(=O)OCC(=O)Nc2sccc2C(N)=O)c1C	?	nt	13µM*	-13%	-39%
CCC[C@H](NC(=O)[C@H](CC(C)C)N(C)C(=O)CNC(=O)[C@@H](NC(=O)[C@H](Cc1ccccc1)NC(=O)[C@H](CCCCN)NC(=O)[C@@H](N)CC(=O)O)C(C)C)C(N)=O	nt	2%	nt	nt	nt
